One experiment relates to HEK293. Nature of the experiment: Cytotoxic Profiling of Annotated Libraries Using Quantitative High-Throughput Screening (AID 1296008). Further: nearly all actives have a fitted effect of over 60% in size. On max response: on the % scale 0 is the no-effect control and ±100 the full control effect. To be noted: Five cell lines viability, CellTiter-Glo ATP luminescence, 48-72 h; max response: active compounds read low. The method, boiled down: (§1)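 Compounds were pin-transferred onto cells and incubated 48 or 72 hr at 37 degree Celsius, 95% humidity. CellTiter-Glo was added, plates sat 10 min at room temperature, then ATP-coupled luminescence was imaged as the viability read-out.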
A general note: In ATP-based viability assays light output follows the ATP content of the culture.

In experiment [1] the test system is HaCat. Described as above. The conditions noted are these: Five cell lines viability, CellTiter-Glo ATP luminescence, 48-72 h; max response: active compounds read low. A digest of the protocol: as §1
The test system of the next experiment is KB-3-1. The experiment is described as above. To be noted: Five cell lines viability, CellTiter-Glo ATP luminescence, 48-72 h; max response: active compounds read low. A digest of the protocol:
as §1

Experiment [2] relates to HACAT. Nature of the experiment: qHTS assay to identify novel small-molecules to repurpose for Merkel cell carcinoma treatment (AID 1296009). Further: nearly all actives have a fitted effect of over 60% in size. To be noted: MCC and control cell lines, CellTiter-Glo viability, 72 h; at 44.8 µM (top of the series) unless noted. The method, boiled down: (§2)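 Viability readout: ATP luminescence (CellTiter-Glo) after 72 hr drug exposure at 37 degree celsius. Dose-response format was 8 points for NPC and 11 points for MIPE; data normalized to in-plate controls.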

Another experiment deals with MCC-13. Described as above. The conditions noted are these: MCC and control cell lines, CellTiter-Glo viability, 72 h; series mostly up to 46 µM. A digest of the protocol:
as §2

The next experiment concerns Es-2. The experiment in a line: Primary qHTS to identify gynecologic anti-cancer compounds using libraries of approved drugs and bioactive compounds (AID 1345084). Further: nearly all actives have a fitted effect of over 55% in size. The conditions noted are these: Gynecologic cancer cell panel viability, ATPlite luminescence, 48 h; series mostly up to 57.5 µM. A digest of the protocol: (§3)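 Five-point cytotoxicity, 48 h drug exposure at 37 C, 5% CO2, on cells seeded 16 h beforehand. ATP content read by ATPlite luminescence.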

The test system of the next experiment is HeLa. The description is as above. The conditions noted are these: Gynecologic cancer cell panel viability, ATPlite luminescence, 48 h; series mostly up to 57.5 µM. The method, boiled down:
as §3

Experiment [3] concerns NIH3T3. Nature of the experiment: Cytotoxic Profiling of Annotated Libraries Using Quantitative High-Throughput Screening (AID 1296008). Further: nearly all actives have a fitted effect of over 60% in size. On max response: on the % scale 0 is the no-effect control and ±100 the full control effect. The conditions noted are these: Five cell lines viability, CellTiter-Glo ATP luminescence, 48-72 h; max response: active compounds read low. The method, boiled down: as §1
The test system of a further experiment is WaGa. The experiment in a line: qHTS assay to identify novel small-molecules to repurpose for Merkel cell carcinoma treatment (AID 1296009). Further: nearly all actives have a fitted effect of over 60% in size. To be noted: MCC and control cell lines, CellTiter-Glo viability, 72 h; series mostly up to 46 µM. A digest of the protocol:
as §2
For orientation: In qHTS, concentration-response curves come from the screen itself.

Another experiment concerns MKL-1. The description is as above. The conditions noted are these: MCC and control cell lines, CellTiter-Glo viability, 72 h; series mostly up to 46 µM. A digest of the protocol: as §2
A further experiment has as its system MKL-2. The description is as above. To be noted: MCC and control cell lines, CellTiter-Glo viability, 72 h; series mostly up to 46 µM. The method, boiled down: as §2
The next experiment deals with UISO. The description is as above. To be noted: MCC and control cell lines, CellTiter-Glo viability, 72 h; series mostly up to 46 µM. The method, boiled down: as §2
A further experiment concerns W2. Nature of the experiment: qHTS profiling for inhibitors of Plasmodium falciparum proliferation (AID 504749). Further: nearly all actives have a fitted effect of over 60% in size. The conditions noted are these: P. falciparum in erythrocytes, SYBR Green DNA, 72 h; series mostly up to 28.7 µM. A digest of the protocol:
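Quantitative HTS: compounds pinned into medium, infected erythrocytes added (0.3% parasitemia, 2.5% hematocrit), 72 h culture at 37 C under 5% CO2. Saponin/Triton lysis with SYBR Green I, overnight RT, then fluorescence read.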

The subject of the next experiment is MCC-26. Nature of the experiment: qHTS assay to identify novel small-molecules to repurpose for Merkel cell carcinoma treatment (AID 1296009). Further: nearly all actives have a fitted effect of over 60% in size. To be noted: MCC and control cell lines, CellTiter-Glo viability, 72 h; series mostly up to 46 µM. A digest of the protocol: as §2
The next experiment deals with C33A. The experiment in a line: Primary qHTS to identify gynecologic anti-cancer compounds using libraries of approved drugs and bioactive compounds (AID 1345084). Further: nearly all actives have a fitted effect of over 55% in size. To be noted: Gynecologic cancer cell panel viability, ATPlite luminescence, 48 h; series mostly up to 57.5 µM. A digest of the protocol:
as §3

Another experiment deals with CASKI. The description is as above. The conditions noted are these: Gynecologic cancer cell panel viability, ATPlite luminescence, 48 h; series mostly up to 57.5 µM. The method, boiled down: as §3
The subject of the next experiment is CAOV3. The description is as above. To be noted: Gynecologic cancer cell panel viability, ATPlite luminescence, 48 h; series mostly up to 57.5 µM. A digest of the protocol: as §3
The subject of experiment [4] is NIH3T3. Nature of the experiment: qHTS assay to identify novel small-molecules to repurpose for Merkel cell carcinoma treatment (AID 1296009). Further: nearly all actives have a fitted effect of over 60% in size. The conditions noted are these: MCC and control cell lines, CellTiter-Glo viability, 72 h; at 44.8 µM (top of the series). The method, boiled down: as §2

Structures are written as SMILES. Where “and” joins values, the source holds several entries; their conditions need not be identical. Equal values may be shown once. Inconclusive results are not listed. A number with no mark means an inactive call. Calls of active or inactive are those of the source. The call rests on the fitted dose curve; in most records, active means well fitted curve in the direction sought with a large enough effect; inconclusive means small, poorly fitted or top-dose-only effect, or another doubt; inactive means no such curve, though single readings can be large; an effect the other way counts as inactive or inconclusive.
Potency means the concentration at half of the fitted maximal effect.

Consider `CCOC(=O)[C@@](C)(N)Cc1ccc(O)c(O)c1`, for which, in the experiment on HEK293, the Potency is 18.8 µM (active). In addition, the result with HaCat [1] and with HACAT [2] was inactive. The max response in the experiment with KB-3-1 was -9.02%. Besides, the Potency result in the experiment on MCC-13, in the experiment with Es-2 and with HeLa was “inactive” in each case.
For `CN=C(N)NCCC[C@H](N)C(=O)O`, the max response in the experiment with KB-3-1 is -24.2% and -3.13% and -1.75%.
In the case of `CCCCCCCCCCCCOCCOCCOCCOCCOCCOCCOCCOCCOCCO`, the Potency was 7.5 µM (active) with HEK293 and 21.1 µM (active) in the experiment on WaGa. Besides, the max response in the experiment on HaCat [1] was 0.283%; in the experiment on NIH3T3 [3], -5.79%. Moreover, the Potency result with MCC-13 was “inactive”.
With `O=C(N/N=C/c1ccc([N+](=O)[O-])o1)c1ccc(O)cc1`, the Potency in the experiment with HEK293 was 7.5 µM (active); in the experiment with MKL-1 it was 9.44 µM (active); with MKL-2, 10.6 µM (active); in the experiment with UISO, 13.3 µM (active); in the experiment on WaGa, 10.6 µM (active). In addition, the max response in the experiment with HaCat [1] was -33.9%; in the experiment with KB-3-1, -13.9%. In addition, the Potency entry with HeLa was “inactive”.
As to `CCCCCCCCCCCCCC[N+](C)(C)Cc1ccccc1`, the Potency is 4.26 µM (active) with W2; 2.99 µM (active) in the experiment on HEK293; 11.9 µM (active) in the experiment on HaCat [1]; 21.1 µM (active) in the experiment with MCC-26; 6.68 µM (active) in the experiment with MKL-1; 1.06 µM (active) in the experiment with MKL-2. Besides, the Potency was 6.68 µM (active) with UISO; 7.5 µM (active) in the experiment on WaGa; 25.1 µM (active) in the experiment with C33A; 14.1 µM (active) in the experiment with CASKI; 25.1 µM (active) in the experiment on HeLa.
`Oc1c(Cl)cc(Cl)c(Cl)c1Cc1c(O)c(Cl)cc(Cl)c1Cl`: the Potency in the experiment on HEK293 is 8.41 µM (active); with UISO, 11.9 µM (active); in the experiment with WaGa, 23.7 µM (active). Also, the Potency entry in the experiment on MCC-26, in the experiment on CAOV3 and with CASKI was “inactive” in each case.
With `CCC(C(=O)OCCOCCN(CC)CC)c1ccccc1` (stereo not given), in the experiment on W2, the Potency was 12 µM (active). In the experiment on HEK293, the max response was -19.3%. For the same molecule, the molecule was classed as inactive in the experiment with HaCat [1], with NIH3T3 [3], with HACAT [2] and with NIH3T3 [4]. Besides, the Potency entry with MCC-13, with MCC-26, in the experiment on MKL-1, in the experiment with MKL-2, in the experiment with UISO and in the experiment on WaGa was “inactive” throughout. Also, the Potency result in the experiment with C33A, with CAOV3, with CASKI, with Es-2 and with HeLa was “inactive” each time.

These data come from PubChem BioAssay (NCATS).
